# Assays:
# Assay in all cases: PBM binding z-score (relative to random genomic background probes); higher = stronger binding; sequences stand for … in GC…GCGATTGACAGCGTAGAATGAAGG
# [1] = tested on: FXR:RXRa (NR concentration 270 nM, RXRa partner concentration 90 nM)
# How it was run: (§1)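 On custom Agilent 4×180K arrays, double-stranded probes with 34-nt variable regions carried direct-repeat seeds, single-nucleotide variants, half-site ablations or random human genomic background. Ligand-free nuclear receptor dimers were applied for 1 h, and binding was read with antibodies against each partner (one per run). Binding z-scores come from regression-normalized fluorescence, with the random background probes as reference.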
# [2] = tested on: LXRa:RXRa (NR concentration 270 nM, RXRa partner concentration 90 nM)
# How it was run: as §1
# [3] = tested on: LXRa homodimer (NR concentration 270 nM)
# How it was run: as §1
# [4] = tested on: LXRb:RXRa (NR concentration 270 nM, RXRa partner concentration 90 nM)
# How it was run: as §1
# [5] = tested on: LXRb homodimer (NR concentration 270 nM)
# How it was run: as §1
# [6] = tested on: PPARa:RXRa (NR concentration 270 nM, RXRa partner concentration 90 nM)
# How it was run: as §1
# [7] = tested on: PPARg:RXRa (NR concentration 180 nM, RXRa partner concentration 90 nM)
# How it was run: as §1
# [8] = tested on: PPARg:RXRa 270nM:90nM, anti-RXR (NR concentration 270 nM, RXRa partner concentration 90 nM)
# How it was run: as §1
# [9] = tested on: PPARg:RXRa 30nM:10nM, anti-RXR (NR concentration 30 nM, RXRa partner concentration 10 nM)
# How it was run: as §1
# [10] = tested on: PPARg:RXRa 90nM:30nM, anti-RXR (NR concentration 90 nM, RXRa partner concentration 30 nM)
# How it was run: as §1
# [11] = tested on: PPARg:RXRa DBDmut IVT, anti-RXR (DBD mutation: RXRa K156A/R161A, NR concentration 270 nM, RXRa partner concentration 90 nM)
# How it was run: as §1
# [12] = tested on: PPARg:RXRa IVT, anti-PPARg (NR concentration 270 nM, RXRa partner concentration 90 nM)
# How it was run: as §1
# [13] = tested on: PPARg DBDmut:RXRa IVT, anti-PPARg (DBD mutation: PPARg1 K132A/R137A, NR concentration 270 nM, RXRa partner concentration 90 nM)
# How it was run: as §1
# [14] = tested on: PPARg DBDmut IVT, anti-PPARg (DBD mutation: PPARg1 K132A/R137A, NR concentration 270 nM)
# How it was run: as §1
# [15] = tested on: PPARg homodimer (NR concentration 180 nM)
# How it was run: as §1
# [16] = tested on: PXR:RXRa (NR concentration 270 nM, RXRa partner concentration 90 nM)
# How it was run: as §1
# [17] = tested on: PXR homodimer (NR concentration 270 nM)
# How it was run: as §1
# [18] = tested on: RARa:RXR (NR concentration 270 nM, RXRa partner concentration 90 nM)
# How it was run: as §1
# [19] = tested on: RARa homodimer (NR concentration 270 nM)
# How it was run: as §1
# [20] = tested on: RARb:RXRa (NR concentration 270 nM, RXRa partner concentration 90 nM)
# How it was run: as §1
Sequence,PBM binding z-score [1],PBM binding z-score [2],PBM binding z-score [3],PBM binding z-score [4],PBM binding z-score [5],PBM binding z-score [6],PBM binding z-score [7],PBM binding z-score [8],PBM binding z-score [9],PBM binding z-score [10],PBM binding z-score [11],PBM binding z-score [12],PBM binding z-score [13],PBM binding z-score [14],PBM binding z-score [15],PBM binding z-score [16],PBM binding z-score [17],PBM binding z-score [18],PBM binding z-score [19],PBM binding z-score [20]
ATCTCGAGGTAAAGATAGTTCAGTGAATGCAAAT,0.198,5.34,0.132,1.62,0.118,0.727,0.145,0.25,0.14,0.23,-0.0258,0.54,0.0992,0.266,0.0262,2.22,0.66,0.499,-0.0875,0.896
ATCTCTAGCTAACAAGTTCAGTGAAAGAGAGGAC,0.604,0.71,0.538,0.504,0.838,0.381,0.2,-0.0606,0.335,0.17,-0.615,0.373,0.64,1.17,0.988,1.36,1.62,0.744,1.13,1.15
CAAACTAGGTCAAAGGTCAAAGTCGAGCCAACCA,8.73,7.31,6.02,7.38,3.55,7.8,14,11.4,12.3,13.1,8.73,9.33,2.23,2.15,5.09,7.21,2.02,8.8,3.18,5.96
TCTCGGAGGACACGAAGGTCAGTGCTTTCCAGAG,1.02,1.19,-0.141,0.731,-0.921,1.59,0.156,1.49,2.2,1.94,1.42,1.08,-0.7,-0.641,0.926,1.54,0.566,1.52,-0.39,3.29
GCTTACGGGTCAAAGTTTATAGCATGAATAGAAT,6.86,4.62,0.38,4.67,0.532,6.2,9.24,8.11,7.16,8.84,4.19,5.17,1.43,1.62,2.34,4.83,1.1,6.42,0.895,4.06
ACTATTAGTTGAGACGGGGGCAACCGATAGGTTG,1.28,1.35,0.528,3.71,7.57,2.52,1.16,2.35,1.24,1.87,1.48,3.27,5.1,7.99,1.63,2.63,0.549,2.25,0.997,1.94
GCTTGTAGATCAAGGTGAAGAAAGACTAAGCTAA,-0.249,-0.317,-0.489,-0.225,-0.819,0.597,0.122,0.939,0.103,0.281,1.63,1.6,-0.514,-0.503,-0.575,-0.352,-0.243,-0.339,-0.424,0.0933
CCGAGCAGGCCAATCTGGGTCACTCAAGGCTTGA,1.11,1.16,-0.65,0.371,-1.25,2.65,2.05,2.12,-0.249,1.21,3.97,4.58,-1.06,-1.1,0.368,0.937,-0.646,1.17,-1.1,1.77
TCTAGTTGGTCACGGACGTCACACACGACGGGTA,0.24,0.203,-0.153,0.406,0.211,0.764,1.24,1.59,2.77,1.95,2.14,1.94,1.1,1.25,0.55,0.245,0.184,0.485,0.469,1.57
GGAACGAGGGCAAAGTGGATAGCATCTGTCGACG,0.8,0.482,-0.564,0.23,-0.66,2.86,4.34,5.37,3.71,5.67,3.95,3.72,0.652,0.661,1.42,0.489,0.241,0.674,-0.182,2.27
ATAGGTAGGTTATCGGGTCATTCAGTTTGCGCAT,3.2,3.22,1.93,3.17,1.52,3.82,4.18,4.48,1.91,3.81,4.9,5.09,1.49,1.46,2.74,3.9,7.44,3.76,2.57,2.62
TAGCCTAGGTCAAGGGCCAGTATACCACGCGAAC,4.16,3.02,0.0881,2.2,-0.716,3.87,4.52,4.61,1.8,3.59,1.71,3.19,-0.167,-0.743,1.63,1.28,-0.234,2.31,-0.242,3.96
ATCTCTAGGTAAAGTTCAGTGTAAGATCGATAGA,1.55,2.13,2.27,1.55,1.1,2.47,3.17,4.49,2.44,4.28,2.66,2.9,1.2,1.55,2.13,2.21,2.38,1.53,1.49,2.56
TAGCCTAGATCATGCGGGCCAGTATAGTGTCGGC,-2.92,-1.33,-1.04,-1.36,-0.772,-0.834,0.0405,-0.522,-0.938,-0.742,0.553,0.672,-0.852,-1.76,-1.53,-1.41,-1.04,-1.57,-0.691,-1.2
